Laboratory results from ChEMBL document CHEMBL4513216, “Probing the Open Global Health Chemical Diversity Library for Multistage-Active Starting Points for Next-Generation Antimalarials” (ACS Infect Dis, 2020).
The campaign covered roughly 69,000 compounds. About 8,600 (12%) showed an effect of 50% or more. Shown is part of a subset that was picked to be rich in strong results.

System: Plasmodium berghei
Assay: Screen against P. berghei liver stage (PbLuc), transformed with Luciferase, at 10uM
Assay type: functional, HepG2
Details: tested at 10 uM

SMILES | INHIBITION [%]
Cc1nc(CNC2CCCN(c3cccnn3)C2)no1 (stereo unspecified) | 26.5
CN(C)C(=O)CN1CCN(C(=O)c2cnn(-c3ccccc3Cl)c2)CC1 | -2.33
COCCN(C)C[C@@H]1CN(C(=O)c2ccc(C)cc2)C[C@@H]1CO | -18.9
Cc1nc(CN2CCN(C(=O)CCc3nc(C(C)(C)C)no3)CC2)cs1 | 30.8
CSCc1noc(CNC(=O)C2CCN(C(=O)C3CC3)CC2)n1 | 23
Cc1nc(C2CCCN(C(=O)c3cc(Cl)c[nH]3)C2)sc1C (stereo unspecified) | 40.9
CN1CCN(C=C2N=C(c3cc(-c4ccc(F)cc4)n[nH]3)ON2)CC1 | 50.5
Cc1csc2c(=O)n(CCSc3cnn[nH]3)cnc12 | 18.5
O=C(C1CC1)N1CCN(Cc2ccncc2)c2ncccc2C1 | 5.56
CCc1nc(C2CCCN2CC(=O)Nc2cc(C)no2)no1 (stereo unspecified) | -14.7
CS(=O)(=O)N1CCO[C@@H]2CN(Cc3ccc(F)cc3)C[C@@H]2C1 | 61.9
O=C(NCC1CC1)[C@H]1C[C@H]2CN(S(=O)(=O)Cc3ccccc3)C[C@@H]1O2 | 43.2
O=C(CC1[C@H]2CN(C(=O)c3cccnc3)C[C@@H]12)Nc1cccnc1 (stereo partly specified) | 34.6
CCN(CC)C(=O)c1nc2c(s1)CCN(Cc1cccc(OC)c1)CC2 | 66.8
Cc1nn(C)c(C)c1C1CCCN1C(=O)c1cc(C(N)=O)cs1 (stereo unspecified) | -11.2
COc1cccc(C2CCCN2Cc2nnnn2C2CC2)c1 (stereo unspecified) | 51.6
Cc1nccn1-c1ccc(NS(=O)(=O)c2cnn(C(C)C)c2)cn1 | -2.97
Cc1cc(C)cc(CCC(=O)N(C)CCc2cn[nH]c2)c1 | -10.2
CN(Cc1ccncc1)Cc1cnn(-c2ccc(F)cc2)c1 | 51.8
CC(C)n1cc(C(=O)NCCCc2csc(N)n2)cn1 | 69.1
Cc1cnn(CCNCc2ccccc2OCc2ccncc2)c1 | -15.5
O=C(NS(=O)(=O)c1cccnc1)C1CC(c2ccccc2)=NO1 (stereo unspecified) | 28.7
Cc1nnc(CN2CCCC2c2ccc(Cl)c(Cl)c2)o1 (stereo unspecified) | 21.5
Cc1cc(N2CCC(O)(CN(C)C(=O)CCCN)C2)c2cnccc2n1 (stereo unspecified) | -16.8
CC(=O)N1CCC(c2nccnc2Nc2cnccn2)CC1 | -21.6
NC(=O)CCc1cccc(C2CCNCC2)n1 | 6.26

SMILES | INHIBITION [%]
Cc1cc(N2CCc3cncnc3C2)n2nc(C(F)(F)F)nc2n1 | 50.8
Cc1ccc(S(=O)(=O)NC(=O)C2(c3ccccc3)CCC2)c(C)c1 | 21.1
COCCN1CC2(CCCN(Cc3cc(=O)c(OC)co3)C2)CCC1=O (stereo unspecified) | 23.9
COc1ccc(NC(=O)C(C)(C)C)cc1OCc1cccnc1 | 43.4
CN(Cc1ccco1)[C@@H]1CN(Cc2ccco2)[C@@H]2CCCO[C@H]12 | 15.4
Cc1nnc(CN(C)C2CCCN(Cc3noc(C4CC4)n3)C2)o1 (stereo unspecified) | 27.8
CN1[C@@H]2CC[C@H]1CN(c1nc(-c3ccncc3)nc3c1cnn3C)CC2 | 71.3
Cc1cc(CNC(=O)N2CCc3ccccc3C2CO)c(C)o1 (stereo unspecified) | 2.43
Cc1cnn(CC2CCN(CC(O)c3ccccc3)CC2)c1 (stereo unspecified) | 33
CCn1cc(NS(=O)(=O)c2ccc(Br)s2)c(C(=O)NCC(C)C)n1 | -0.217
CCN1CC[C@@]2(C(=O)N(C)C)CCN(C(=O)Cc3ccccc3)CC[C@@H]12 | 11.2
Cn1cccc1C(=O)NC(C)(C(N)=O)c1cccc(C(F)(F)F)c1 (stereo unspecified) | 61.1
CCCc1nc(CN2CCOC(Cn3cccn3)C2)no1 (stereo unspecified) | -43.5
CCOc1ccc(Br)cc1S(=O)(=O)N(CC)Cc1ccc(N(C)C)cc1 | 61.5
Cc1cc(NCCNc2cccnc2)nc(N)n1 | 36.8
Cc1cc(C[C@@H]2CCC[C@H]2NCc2cc(C)c(O)c(C)c2)on1 | 26.7
CS(=O)(=O)NC1CCCN(C(=O)Nc2cccnc2)C1 (stereo unspecified) | 37.3
N#Cc1ccc(NCC(=O)Nc2ncn(Cc3cccnc3)n2)cc1 | 72.3
COc1ccc2c(c1)C(=O)NC1(CC2)CCN(Cc2cccnc2)C1 (stereo unspecified) | 2.1
O=C(NC1CC1)C1(Cc2cc(-c3ccc(F)cc3F)no2)CCOCC1 | 31.6
Cn1ccnc1CN1CCN2C[C@H](Oc3cncnc3)C[C@H]2C1 | -10.3
CC(C)N1CCC2(CCN(C(=O)c3cccnc3)CC2)C1 | 15.4
CO[C@@H]1CCN(S(=O)(=O)N(C)C)[C@@H]2CN(Cc3cccnc3)C[C@@H]21 | 36.2
O=C(c1ccc(COc2ccccc2Cl)o1)N1N=CCC1(O)C(F)(F)F (stereo unspecified) | 4.66
COc1cc(N2CC[C@@H](OC)[C@@H]2Cc2ccccc2)ncn1 | -30
